Assay results taken from PubChem BioAssay AID588342 (National Center for Advancing Translational Sciences (NCATS), 2011).
In all, about 360,000 compounds went through this assay and about 25,000 (6.9%) were called active. Entries that show only a call come without a potency. Not shown: some 9% with an inconclusive outcome. Calls come from the whole dose curve; as a rule, active = well fitted inhibition curve with a large enough effect; inconclusive = small, poorly fitted or top-dose-only effect; inactive = flat fitted curve, though single readings scatter. For the sample, actives were picked, then their nearest neighbours and some compounds at random.

What follows are molecules tested against Luciferin 4-monooxygenase (Photinus pyralis) (UniProt P08659) (assay: qHTS profiling assay for firefly luciferase inhibitor/activator using purifed enzyme and Km concentrations of substrates (counterscreen for miR-21 project)). Conditions: purified FLuc, luminescence inhibition; series mostly up to 57.5 µM.
Method in brief: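 Purified P. pyralis luciferase (10nM final) with 10uM D-luciferin and 10uM ATP (Km levels) in 50mM Tris acetate pH 7.5, 10mM Mg acetate, 0.01% Tween-20, 0.05% BSA; qHTS 6-point titration, ~60 µM downward; luminescence read.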
Note: nearly all actives have a fitted effect of over 55% in size.
Potency is the fitted concentration of half-maximal effect.

Sequence of Luciferin 4-monooxygenase (Photinus pyralis) (P08659 whole entry, looked up): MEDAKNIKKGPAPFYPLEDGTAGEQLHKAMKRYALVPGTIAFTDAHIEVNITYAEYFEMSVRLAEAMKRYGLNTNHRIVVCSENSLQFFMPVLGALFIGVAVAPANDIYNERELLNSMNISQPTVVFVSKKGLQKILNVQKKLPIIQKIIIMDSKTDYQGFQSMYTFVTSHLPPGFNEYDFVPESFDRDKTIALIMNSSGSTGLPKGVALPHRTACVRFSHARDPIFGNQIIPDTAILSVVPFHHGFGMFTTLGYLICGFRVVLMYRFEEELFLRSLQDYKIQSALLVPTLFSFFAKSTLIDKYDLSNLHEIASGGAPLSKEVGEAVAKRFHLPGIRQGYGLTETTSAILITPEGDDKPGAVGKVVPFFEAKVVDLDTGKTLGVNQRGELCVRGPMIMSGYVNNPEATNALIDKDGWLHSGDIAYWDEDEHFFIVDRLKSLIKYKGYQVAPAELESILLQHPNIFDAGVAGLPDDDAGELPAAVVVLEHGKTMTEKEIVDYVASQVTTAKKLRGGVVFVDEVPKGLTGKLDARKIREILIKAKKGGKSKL

Compound	Potency
Cc1ccc(NC(=O)c2cc(-c3ccccc3O)n[nH]2)cc1C	inactive
COc1ccc(NC(=S)N2CCCC(CO)C2)c(OC)c1 (stereo unspecified)	inactive
O=C(Nc1ccc2c(c1)OCO2)C1CC1(Cl)Cl (stereo unspecified)	16.9 µM (active)
COc1ccccc1C(=O)CSc1cccc[n+]1[O-]	inactive
O=C(NC(=S)Nc1ccccc1C(=O)O)c1ccc(-c2ccc(Br)cc2)o1	26.9 µM (active)
CN(C)c1ccc(/C=C/C(=O)c2ccc(O)cc2)cc1[N+](=O)[O-]	12 µM (active)
Cc1cc(C)cc(OC(C)C(=O)Nc2nc3c(s2)CCCC3)c1 (stereo unspecified)	inactive
O=C(O)c1ccc(NC(=O)c2cn(-c3ccccc3)nc2-c2ccc(Cl)cc2)cc1	6.75 µM (active)
COc1ccccc1CNC(=O)C(Cc1ccccc1)NS(=O)(=O)c1ccc2c(c1)oc(=O)n2C (stereo unspecified)	inactive
CC(C)CNC(=O)/C=C/C(=O)O	inactive
COC(=O)c1ccc(NC(=O)CCc2c(C)nc3c(c(C)nn3-c3ccc(C)cc3)c2C)cc1	inactive
Cc1ccc(O)c(NC(=O)CCS(=O)(=O)c2nc(-c3ccc4c(c3)OCO4)cc(C(F)(F)F)n2)c1	inactive
Cc1ccc(Cl)cc1NC(=O)CCS(=O)(=O)c1ccc(Br)s1	inactive
COc1cccc(-c2cc(C(=O)Nc3ccc(C)cc3)[nH]n2)c1	inactive
CCOC(=O)c1c(NC(=O)c2ccc(S(=O)(=O)N(CC)CC)cc2)sc2c1CCCCC2	inactive
CN1CCN(S(=O)(=O)c2ccc(N3CCN(c4ccccc4O)CC3)c([N+](=O)[O-])c2)CC1	inactive
Cc1cccc(C(=O)N2CCc3c([nH]c4ccccc34)C2CC(C)C)n1 (stereo unspecified)	16.9 µM (active)
COc1ccc(CCNC(=O)CCCn2c(=O)c3ccccc3n(Cc3ccc(F)cc3Cl)c2=O)cc1OC	inactive
O=C(c1ccc(Cl)c(Cl)c1)N1CCCC1	inactive
CCc1ccccc1NC(=O)Cn1c(=O)n(-c2cccc(C)c2)c(=O)c2c1c1cc(OC)ccc1n2C	inactive
Cc1ccc2nc(-c3ccc(NC(=O)c4cccnc4)cc3)oc2c1	5.36 µM (active)
Cc1ccc(/C=N/NC(=O)CN2CCN(Cc3ccccc3)CC2)s1	inactive

Compound	Potency
CCOc1cc(/C=N/NC(=O)CN2CCCCC2)ccc1O	inactive
CCCC(=O)Nc1nc2ccc(NC(=O)c3cccnc3)cc2s1	inactive
Cc1cc(=O)[nH]c(N/N=C/c2c(C)nn(-c3ccccc3Cl)c2Cl)n1	21.3 µM (active)
N#Cc1nc(/C=C/c2ccc(F)cc2)oc1NC1CCCCC1	inactive
COc1ccc(NC(=O)CCCc2nnc3n(CCC(C)C)c(=O)c4sccc4n23)c(OC)c1	inactive
O=C(COC(=O)c1ncc(Cl)c(Cl)c1Cl)NCc1ccccc1	inactive
O=C1C2C3C=CC(C4CC34)C2C(=O)N1/N=C/c1ccc(-c2ccccc2[N+](=O)[O-])o1 (stereo unspecified)	10.7 µM (active)
O=C(C(=O)N1CCc2ccccc2C1)N1CCc2ccccc2C1	inactive
Cc1cc(=O)oc2ccc(OCC(=O)O)cc12	inactive
COC(=O)c1ccccc1NC(=O)c1ccc(COc2ccccc2Cl)o1	inactive
Cc1ccc(NC(=O)Nc2nnc(-c3ccncc3)s2)cc1	inactive
O=C(CCN1CCCO1)N1CCCC(N2CCN(c3cccc(C(F)(F)F)c3)CC2)C1 (stereo unspecified)	inactive
NS(=O)(=O)c1ccc2nc(NC(=O)COc3ccccc3)sc2c1	inactive
N#Cc1ccc(C2N=C(c3ccccc3)NO2)cc1 (stereo unspecified)	10.7 µM (active)
Cc1ccc(-c2noc(CC(c3ccccc3)c3ccccc3)n2)cc1	inactive
CCc1ccc(CN(Cc2ccco2)C(=O)c2ccccc2Cl)cc1	inactive
O=C(O)CCC(=O)Nc1ccc(OCC2CCCO2)cc1 (stereo unspecified)	inactive
CCN(Cc1ccccc1)C(=O)CCS(=O)(=O)c1ccc2c(c1)oc(=O)n2C	inactive
CC(=O)c1sc(N)nc1C	inactive
Cc1nc2sc(C)c(C)n2c(=O)c1S(=O)(=O)NCCc1ccc(Cl)cc1	inactive
CCCn1c2ccccc2c2cnn(CC(=O)N3CCCC(C(=O)OCC)C3)c(=O)c21 (stereo unspecified)	inactive
COc1ccc(C)cc1NC(=O)C(=O)NCCc1sc(-c2cccc(C)c2)nc1C	inactive

Compound	Potency
O=C(NC(=O)c1ccccc1)Nc1ccccc1O	1.9 µM (active)
O=C(NC1(C(F)(F)F)N=C(c2ccccc2)N(C2CCCCC2)C1=O)c1ccccc1F (stereo unspecified)	inactive
O=C(COC(=O)c1ccccc1SCC(=O)NC1CCCCC1)NC1CCCCC1	inactive
Cc1cccc(-c2oc3ccc(-c4ccc5c(c4)OCO5)cc3c2C#Cc2cncn2C)c1	inactive
COCCn1c(CCC(=O)Nc2cc(C)ccc2C)nc2cccnc21	inactive
CC(=O)Nc1ccc(S(=O)(=O)N2CCN(S(=O)(=O)c3cccs3)CC2)cc1	inactive
C=CCNC(=O)c1ccccc1NC(=O)c1ccc(Cl)c(S(=O)(=O)Nc2cccc(C)c2C)c1	inactive
CC(C(=O)NC1CCCC1)N1CCN(S(=O)(=O)c2ccccc2Cl)CC1 (stereo unspecified)	inactive
Cc1cccc(NC(=O)/C=C/c2ccc3c(c2)OCO3)n1	0.849 µM (active)
CCc1cc2c(cc3c(=O)n(CC(=O)NCc4cccc(Cl)c4)nc(CC)n32)s1	inactive
CCN(CC)S(=O)(=O)c1ccc2[nH]c(=O)cc(C(=O)N(C)C3CCS(=O)(=O)C3)c2c1 (stereo unspecified)	inactive
CC1=NN(c2ccc(Cl)c(C(=O)O)c2)C(=O)/C1=C/c1ccc(-c2ccccc2[N+](=O)[O-])o1	4.78 µM (active)
COc1ccc(C2CC(c3cccs3)=NN2c2ccc(F)cc2)cc1OC (stereo unspecified)	inactive
O=C(COc1ccc(Cl)cc1)Nc1ccccc1OCc1cc(=O)n2ccccc2n1	inactive
O=P(O)(CN1CCCCC1)CN1CCCCC1	inactive
Cc1cc(C)cc(NC(=O)CSc2ccccc2)c1	inactive
Cc1ccc(C)c(CN2C(=O)c3ccccc3S(=O)c3ccc(C(=O)N4CCOCC4)cc32)c1 (stereo unspecified)	inactive
COc1ccc(-c2nn(-c3ccccc3)cc2/C=C2/SC(=S)N(CCCC(=O)O)C2=O)c(C)c1	inactive
CC(=O)c1sc(N/N=C/c2ccc(C(C)C)cc2)nc1C	6.01 µM (active)
CC1Cc2cc(S(=O)(=O)CCC(=O)NCc3ccc(Cl)cc3)ccc2N1C(=O)C1CC1 (stereo unspecified)	inactive
COc1ccc(C2=NC(c3ccncc3)=Nc3ccc(Br)cc3N2)cc1	inactive
COc1ccc(CCNC(=O)COC(=O)C2CC2C)cc1 (stereo unspecified)	inactive
